Shown is part of a subset that was picked to be rich in hits.
TDP1 cell CPT: growth inhibition of DT40 Tdp1-/-;hTDP1 cells with camptothecin (screen for TDP1 inhibitors); chicken DT40 Tdp1-/-;hTDP1 cells + 20 nM CPT, ATP luminescence, 48 h; Potency, µM (titrated, usually from 46.2 µM), actives largely listed as inhibitors; actives 12% (n = 420,000); also: nearly all actives have a fitted effect of over 55% in size
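Cell growth measured by CellTiter-Glo luminescence after a minimum 48 h, 37 C compound exposure with 20 nM CPT in Tdp1-knockout DT40 cells stably expressing hTDP1, seeded 400/well; qHTS titration format.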
IL-1B inflam inh: inhibitors of inflammasome signaling (IL-1 beta secretion) | THP-1 LPS/ATP IL-1B secretion, AlphaLISA, 16 h; stronger effect = lower value | activity change, % at 57.5 µM | actives 4.7% (n = 360,000); in the data active = activity change below about -50%; inconclusive = mostly about -30% to -49%
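THP-1 cells pretreated 1 hr with compounds (up to 57.5 uM final), then stimulated with LPS (250 ng/mL final) plus ATP (1.25 mM final); secreted IL-1B measured by AlphaLISA after 16 hr, decreased signal indicating inhibition.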
TDP1 cell noCPT: qHTS for Inhibitors of human tyrosyl-DNA phosphodiesterase 1 (TDP1): qHTS in cells in absence of CPT; Potency, µM (top dose mostly 46.2 µM), actives largely listed as inhibitors; DT40 Tdp1-/- hTDP1 cells, no CPT, ATP luminescence, 48 h; actives 15% (n = 420,000); AID 686978, 2013; also: nearly all actives have a fitted effect of over 55% in size
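Chicken DT40 Tdp1-/- cells stably complemented with human TDP1 were seeded at 400 cells/well with DMSO in place of 20 nM camptothecin. After compound pinning, cells grew at least 48 hr at 37 °C; viability read by CellTiter-Glo luminescence.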
HT1080 IDH1KD tx: kills HT-1080 cells with IDH1 knockdown; HT-1080 IDH1 knockdown viability, ATP luminescence, 48 h; Potency, µM (highest dose often 46.1 µM), actives largely listed as cytotoxic; actives 2% (n = 360,000); AID 686971
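In this qHTS, HT-1080 cells depleted of IDH1 are exposed for 48 h at 37 °C to compound titrations. Toxicity is scored from CellTiter-Glo luminescence, with DMSO as full viability and medium alone as none.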
HT1080NT lethal: kills 2HG-producing HT-1080-NT fibrosarcoma cells | HT-1080-NT fibrosarcoma viability, CellTiter-Glo ATP luminescence, 48 h | Potency, µM (highest dose often 46.1 µM), hits mostly cytotoxic | actives 1.6% (n = 360,000) | AID 686970;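 also: NT is the 2HG producing partner of a matched IDH1 knockdown line; nearly all actives have a fitted effect of over 55% in size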
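Compounds were tested in concentration-response format on HT-1080-NT cells for 48 hours at 37 degrees C. Cell viability came from CellTiter-Glo luminescence; curves were classified by r2, response magnitude and activity.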
ALOX12 inh: blocks human arachidonate 12S-lipoxygenase | P18054 | purified 12hLO, xylenol orange hydroperoxide absorbance | Potency, µM (titrated, usually from 108 µM), most hits filed as inhibitors | actives 1.1% (n = 580,000)
Target sequence (P18054 whole entry, looked up): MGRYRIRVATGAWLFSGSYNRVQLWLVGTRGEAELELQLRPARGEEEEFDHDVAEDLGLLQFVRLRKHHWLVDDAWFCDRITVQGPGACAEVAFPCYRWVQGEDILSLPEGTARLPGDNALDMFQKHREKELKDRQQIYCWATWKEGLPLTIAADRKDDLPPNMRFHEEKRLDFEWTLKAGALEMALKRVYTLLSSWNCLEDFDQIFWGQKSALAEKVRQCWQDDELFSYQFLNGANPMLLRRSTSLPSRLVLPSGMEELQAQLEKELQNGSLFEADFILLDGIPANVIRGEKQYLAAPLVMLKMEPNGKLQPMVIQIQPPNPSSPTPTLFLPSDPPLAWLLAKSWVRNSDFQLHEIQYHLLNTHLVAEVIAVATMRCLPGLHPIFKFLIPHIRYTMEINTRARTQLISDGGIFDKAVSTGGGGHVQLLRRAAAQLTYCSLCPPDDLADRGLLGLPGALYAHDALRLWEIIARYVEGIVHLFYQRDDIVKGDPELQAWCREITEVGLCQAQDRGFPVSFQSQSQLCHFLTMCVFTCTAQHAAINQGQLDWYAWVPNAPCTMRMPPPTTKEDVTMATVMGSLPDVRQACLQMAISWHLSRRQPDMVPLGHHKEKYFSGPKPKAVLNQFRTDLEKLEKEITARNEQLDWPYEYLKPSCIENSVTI
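Purified human 12hLO (150 nM final) in 25 mM Hepes, 0.01% Triton X-100, pH 7.0 was preincubated 15 min at room temperature with compound. Then 40 uM arachidonic acid was added, 30 min. Hydroperoxide was read by Fe-XO absorbance ratio 573/405 nm.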
A number is an active result; – = inactive; ? = inconclusive; · = not tested or not shown. Unless noted, calls follow the shape of the dose curve; as a rule, active = well fitted curve in the direction sought with a large enough effect; inconclusive = small, poorly fitted or top-dose-only effect, or another doubt; inactive = no such curve, though single readings can be large; an effect the other way counts as inactive or inconclusive.

SMILES | TDP1 cell CPT | IL-1B inflam inh | TDP1 cell noCPT | HT1080 IDH1KD tx | HT1080NT lethal | ALOX12 inh
CC1CCCN1c1ccnc2cc(Cl)ccc12 (configuration not stated) | 29µM | – | 16µM | – | – | –
CC(C)=CCC/C(C)=C/Cc1c(O)ccc(C(=O)/C=C/c2ccc(O)cc2)c1O | ? | -80 | 21µM | – | ? | –
CCOc1ccc(CCNC(=O)c2ccc3c(c2)N(Cc2ccc(C)cc2)CCS3)cc1 | 18µM | · | ? | · | · | –
Cc1ccc(S(=O)(=O)c2nc(-c3ccccc3Cl)oc2N2CCN(C)CC2)cc1 | ? | -66 | 23µM | – | – | –
CS(=O)(=O)Nc1cccc(-c2cncnc2NCc2cccnc2)c1 | – | · | – | · | · | –
COc1ccc(CN(C(=O)CSc2nnc(-c3ccccc3F)o2)c2ccc(F)cc2)cc1 | 18µM | – | 13µM | – | – | ·
COc1ccc(C(=O)N2CCC3(CC2)N=C(c2ccc(Br)cc2)NO3)cc1OC | · | · | · | · | · | –
COCCN1C(=O)[C@@H]2C[C@@H](CN2C(=O)c2cncnc2)Oc2ccccc21 | · | · | · | · | · | –

Source: PubChem BioAssay
